Results: PMC7862700, “An all-to-all approach to the identification of sequence-specific readers for epigenetic DNA modifications on cytosine”

Experiments:
Assay in all cases: DAPPL (digital affinity profiling via proximity ligation, sequencing); 10 mM Tris-HCl pH 7.5, 50 mM NaCl, 1 mM DTT, 4% glycerol, room temperature, 30 min; GST-TFs on glutathione beads, 16-mer random dsDNA library, 0.1% formaldehyde crosslink after washing; high values mean tight binding
FLI1 = biological target: T1, FLI1 (Homo sapiens, UniProt Q01543 1-452); details: protein: recombinant; tags: N-terminal GST; dsDNA, one strand shown
T1 sequence: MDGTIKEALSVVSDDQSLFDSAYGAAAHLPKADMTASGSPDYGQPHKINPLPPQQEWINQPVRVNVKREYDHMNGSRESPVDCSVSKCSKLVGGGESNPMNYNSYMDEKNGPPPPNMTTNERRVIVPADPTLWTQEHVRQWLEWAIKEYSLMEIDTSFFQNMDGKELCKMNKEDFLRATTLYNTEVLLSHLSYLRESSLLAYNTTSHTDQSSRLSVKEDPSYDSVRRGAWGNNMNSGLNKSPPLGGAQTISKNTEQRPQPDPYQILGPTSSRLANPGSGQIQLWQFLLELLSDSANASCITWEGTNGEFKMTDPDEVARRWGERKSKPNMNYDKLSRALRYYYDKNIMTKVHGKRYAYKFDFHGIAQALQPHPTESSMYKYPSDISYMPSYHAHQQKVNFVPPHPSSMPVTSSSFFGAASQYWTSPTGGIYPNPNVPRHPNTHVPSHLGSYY
Method in brief: (§1)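 Pools of DNA-barcoded human transcription factors, expressed in yeast as GST fusions on glutathione beads and combined with a tag-only sample, were incubated with 200 nmole of a 16-mer random double-stranded DNA library. Incubation took 30 min at room temperature in Tris/NaCl/DTT/glycerol buffer and was followed by washing, 0.1% formaldehyde crosslinking, proximity ligation (BsaI/T4 ligase, 1 h, 37 °C), PCR amplification and sequencing on an Illumina NextSeq500. Binding signal is the ratio of a hexamer's read frequency for a factor to its frequency for the tag-only sample.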

ELK1 = biological target: T2, ELK1 (Homo sapiens, UniProt P19419 1-428); details: protein: recombinant; tags: N-terminal GST; dsDNA, one strand shown
T2 sequence: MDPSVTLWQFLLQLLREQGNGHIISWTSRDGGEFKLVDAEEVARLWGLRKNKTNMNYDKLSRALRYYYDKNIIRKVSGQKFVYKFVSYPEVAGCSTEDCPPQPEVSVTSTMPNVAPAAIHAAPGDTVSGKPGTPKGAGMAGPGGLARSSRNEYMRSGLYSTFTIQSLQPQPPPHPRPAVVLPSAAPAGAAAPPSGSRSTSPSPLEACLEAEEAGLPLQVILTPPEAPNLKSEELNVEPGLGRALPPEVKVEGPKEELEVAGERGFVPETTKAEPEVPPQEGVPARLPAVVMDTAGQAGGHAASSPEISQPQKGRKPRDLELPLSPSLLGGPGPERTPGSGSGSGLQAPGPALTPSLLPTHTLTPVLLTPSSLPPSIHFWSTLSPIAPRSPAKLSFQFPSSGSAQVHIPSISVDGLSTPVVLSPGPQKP
Method in brief: as §1

GABPA = biological target: T3, GABPA (Homo sapiens, UniProt Q06546 1-454); details: protein: recombinant; tags: N-terminal GST; dsDNA, one strand shown
T3 sequence: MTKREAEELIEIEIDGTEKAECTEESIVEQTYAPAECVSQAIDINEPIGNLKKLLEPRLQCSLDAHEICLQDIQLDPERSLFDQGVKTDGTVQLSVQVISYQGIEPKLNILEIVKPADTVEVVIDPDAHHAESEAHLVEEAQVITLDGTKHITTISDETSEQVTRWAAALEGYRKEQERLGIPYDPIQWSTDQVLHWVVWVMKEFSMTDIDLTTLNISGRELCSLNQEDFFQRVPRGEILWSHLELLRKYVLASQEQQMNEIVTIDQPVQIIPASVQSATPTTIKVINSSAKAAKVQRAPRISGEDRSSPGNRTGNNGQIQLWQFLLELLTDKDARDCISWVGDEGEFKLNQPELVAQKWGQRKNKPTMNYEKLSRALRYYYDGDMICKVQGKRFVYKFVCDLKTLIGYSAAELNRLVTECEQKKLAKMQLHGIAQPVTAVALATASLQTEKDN
Method in brief: as §1

ERG = biological target: T4, ERG (Homo sapiens, UniProt P11308 1-479); details: protein: recombinant; tags: N-terminal GST; dsDNA, one strand shown
T4 sequence: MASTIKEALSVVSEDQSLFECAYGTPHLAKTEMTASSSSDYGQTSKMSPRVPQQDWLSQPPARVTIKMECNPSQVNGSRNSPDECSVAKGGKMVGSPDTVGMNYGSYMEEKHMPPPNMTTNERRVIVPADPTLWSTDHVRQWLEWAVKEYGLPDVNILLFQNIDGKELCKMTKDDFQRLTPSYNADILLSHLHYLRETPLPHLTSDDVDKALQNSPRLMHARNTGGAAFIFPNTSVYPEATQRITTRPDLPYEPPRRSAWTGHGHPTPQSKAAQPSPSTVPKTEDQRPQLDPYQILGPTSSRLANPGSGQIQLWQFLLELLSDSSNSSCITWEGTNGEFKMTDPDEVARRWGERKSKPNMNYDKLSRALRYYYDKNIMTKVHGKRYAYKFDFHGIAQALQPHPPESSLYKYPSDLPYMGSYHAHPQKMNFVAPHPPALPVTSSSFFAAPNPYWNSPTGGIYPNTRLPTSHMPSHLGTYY
Method in brief: as §1

ELF1 = ELF1 (Homo sapiens, UniProt P32519 1-619); details: protein: recombinant; tags: N-terminal GST; dsDNA, one strand shown
Method in brief: as §1

EHF = biological target: T5, EHF (Homo sapiens, UniProt Q9NZC4 1-300); details: protein: recombinant; tags: N-terminal GST; dsDNA, one strand shown
T5 sequence: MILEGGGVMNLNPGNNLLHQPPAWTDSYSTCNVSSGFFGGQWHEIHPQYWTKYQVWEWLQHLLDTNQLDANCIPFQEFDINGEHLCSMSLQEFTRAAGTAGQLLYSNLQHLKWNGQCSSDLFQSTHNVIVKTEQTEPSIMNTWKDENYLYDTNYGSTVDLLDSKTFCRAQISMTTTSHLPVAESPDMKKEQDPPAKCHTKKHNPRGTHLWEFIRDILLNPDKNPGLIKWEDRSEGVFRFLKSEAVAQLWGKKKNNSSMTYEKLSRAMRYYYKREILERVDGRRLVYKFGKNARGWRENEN
Method in brief: as §1

SPI1 = SPI1 (Homo sapiens, UniProt P17947 1-270); details: protein: recombinant; tags: N-terminal GST; dsDNA, one strand shown
Method in brief: as §1

SPIB = SPIB (Homo sapiens, UniProt Q01892 1-262); details: protein: recombinant; tags: N-terminal GST; dsDNA, one strand shown
Method in brief: as §1

ELK3 = biological target: T6, ELK3 (Homo sapiens, UniProt P41970 1-407); details: protein: recombinant; tags: N-terminal GST; dsDNA, one strand shown
T6 sequence: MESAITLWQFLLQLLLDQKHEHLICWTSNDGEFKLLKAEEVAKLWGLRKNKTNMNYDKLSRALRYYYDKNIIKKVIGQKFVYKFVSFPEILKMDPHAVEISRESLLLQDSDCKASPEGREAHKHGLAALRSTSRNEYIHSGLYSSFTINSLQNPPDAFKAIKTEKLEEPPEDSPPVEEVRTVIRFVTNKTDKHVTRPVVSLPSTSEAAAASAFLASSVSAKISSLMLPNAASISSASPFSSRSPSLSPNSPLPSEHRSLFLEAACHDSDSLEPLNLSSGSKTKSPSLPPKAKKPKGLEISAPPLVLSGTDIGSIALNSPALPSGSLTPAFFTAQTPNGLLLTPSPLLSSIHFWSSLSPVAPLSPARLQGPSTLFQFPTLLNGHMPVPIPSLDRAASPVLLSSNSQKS
Method in brief: as §1

FEV = biological target: T7, FEV (Homo sapiens, UniProt Q99581 1-238); details: protein: recombinant; tags: N-terminal GST; dsDNA, one strand shown
T7 sequence: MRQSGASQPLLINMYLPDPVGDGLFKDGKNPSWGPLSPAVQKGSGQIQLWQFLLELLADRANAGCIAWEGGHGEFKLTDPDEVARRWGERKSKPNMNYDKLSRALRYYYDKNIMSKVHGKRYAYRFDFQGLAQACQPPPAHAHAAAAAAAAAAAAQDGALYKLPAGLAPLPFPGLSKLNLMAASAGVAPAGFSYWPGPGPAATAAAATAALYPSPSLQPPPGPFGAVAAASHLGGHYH
Method in brief: as §1

ETV5 = ETV5 (Homo sapiens, UniProt P41161 1-510); details: protein: recombinant; tags: N-terminal GST; dsDNA, one strand shown
Method in brief: as §1

HSF1 = HSF1 (Homo sapiens, UniProt Q00613 1-529); details: protein: recombinant; tags: N-terminal GST; chain copies: 3; dsDNA, one strand shown
Method in brief: as §1

SPIC = biological target: T8, SPIC (Homo sapiens, UniProt Q8N5J4 1-248); details: protein: recombinant; tags: N-terminal GST; dsDNA, one strand shown
T8 sequence: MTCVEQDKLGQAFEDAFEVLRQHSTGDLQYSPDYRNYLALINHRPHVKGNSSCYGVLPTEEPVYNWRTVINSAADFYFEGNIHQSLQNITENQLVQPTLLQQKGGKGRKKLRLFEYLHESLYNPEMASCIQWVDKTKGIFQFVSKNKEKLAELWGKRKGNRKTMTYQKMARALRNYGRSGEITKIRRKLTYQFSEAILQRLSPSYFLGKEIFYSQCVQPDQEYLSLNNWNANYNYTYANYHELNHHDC
Method in brief: as §1

ELF4 = ELF4 (Homo sapiens, UniProt Q99607 1-663); details: protein: recombinant; tags: N-terminal GST; dsDNA, one strand shown
Method in brief: as §1

ELK4 = biological target: T9, ELK4 (Homo sapiens, UniProt P28324-2 1-405); details: protein: recombinant; tags: N-terminal GST; dsDNA, one strand shown
T9 sequence: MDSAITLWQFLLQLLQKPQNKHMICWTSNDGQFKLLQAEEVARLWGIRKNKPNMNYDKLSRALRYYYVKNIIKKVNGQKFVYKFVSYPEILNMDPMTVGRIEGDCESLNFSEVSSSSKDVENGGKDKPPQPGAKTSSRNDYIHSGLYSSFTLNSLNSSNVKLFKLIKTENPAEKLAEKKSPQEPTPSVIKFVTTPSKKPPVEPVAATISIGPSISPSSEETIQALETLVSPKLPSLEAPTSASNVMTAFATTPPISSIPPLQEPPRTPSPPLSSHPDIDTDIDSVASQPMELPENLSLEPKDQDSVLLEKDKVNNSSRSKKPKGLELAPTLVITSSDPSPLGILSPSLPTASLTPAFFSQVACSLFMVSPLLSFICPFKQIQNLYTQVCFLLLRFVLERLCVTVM
Method in brief: as §1

ETV2 = biological target: T10, ETV2 (Homo sapiens, UniProt O00321 1-342); details: protein: recombinant; tags: N-terminal GST; dsDNA, one strand shown
T10 sequence: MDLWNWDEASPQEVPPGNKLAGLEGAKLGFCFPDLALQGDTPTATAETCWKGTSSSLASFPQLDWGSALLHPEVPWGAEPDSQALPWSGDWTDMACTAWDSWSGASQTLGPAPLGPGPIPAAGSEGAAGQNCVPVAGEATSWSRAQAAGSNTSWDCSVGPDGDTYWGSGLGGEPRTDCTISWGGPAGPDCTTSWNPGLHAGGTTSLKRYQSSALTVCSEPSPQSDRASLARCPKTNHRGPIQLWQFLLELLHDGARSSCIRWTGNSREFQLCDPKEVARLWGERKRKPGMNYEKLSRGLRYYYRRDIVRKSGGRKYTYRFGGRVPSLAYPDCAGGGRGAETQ
Method in brief: as §1

ELF3 = biological target: T11, ELF3 (Homo sapiens, UniProt P78545 1-371); details: protein: recombinant; tags: N-terminal GST; dsDNA, one strand shown
T11 sequence: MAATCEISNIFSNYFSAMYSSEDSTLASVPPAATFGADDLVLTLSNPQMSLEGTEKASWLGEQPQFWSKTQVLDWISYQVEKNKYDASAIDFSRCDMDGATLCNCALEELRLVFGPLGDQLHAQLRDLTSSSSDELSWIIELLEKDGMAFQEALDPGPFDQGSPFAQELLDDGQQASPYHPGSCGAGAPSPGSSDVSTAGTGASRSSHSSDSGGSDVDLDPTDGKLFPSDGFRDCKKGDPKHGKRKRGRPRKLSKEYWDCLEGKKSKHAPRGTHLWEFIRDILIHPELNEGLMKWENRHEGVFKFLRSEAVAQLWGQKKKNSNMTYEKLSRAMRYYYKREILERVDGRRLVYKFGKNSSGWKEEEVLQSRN
Method in brief: as §1

CRX = CRX (Homo sapiens, UniProt O43186 1-299); details: protein: recombinant; tags: N-terminal GST; dsDNA, one strand shown
Method in brief: as §1

ETV1 = ETV1 (Homo sapiens, UniProt P50549 1-477); details: protein: recombinant; tags: N-terminal GST; dsDNA, one strand shown
Method in brief: as §1

SPIB, sequence (Q01892 whole entry): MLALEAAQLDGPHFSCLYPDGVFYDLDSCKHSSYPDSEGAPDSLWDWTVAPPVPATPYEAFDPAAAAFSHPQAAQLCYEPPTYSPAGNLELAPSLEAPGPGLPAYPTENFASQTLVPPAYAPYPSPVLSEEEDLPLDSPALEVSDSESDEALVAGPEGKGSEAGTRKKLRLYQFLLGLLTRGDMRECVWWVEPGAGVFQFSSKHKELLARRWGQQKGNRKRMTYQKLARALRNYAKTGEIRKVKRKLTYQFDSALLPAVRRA
ETV5, sequence (P41161 whole entry): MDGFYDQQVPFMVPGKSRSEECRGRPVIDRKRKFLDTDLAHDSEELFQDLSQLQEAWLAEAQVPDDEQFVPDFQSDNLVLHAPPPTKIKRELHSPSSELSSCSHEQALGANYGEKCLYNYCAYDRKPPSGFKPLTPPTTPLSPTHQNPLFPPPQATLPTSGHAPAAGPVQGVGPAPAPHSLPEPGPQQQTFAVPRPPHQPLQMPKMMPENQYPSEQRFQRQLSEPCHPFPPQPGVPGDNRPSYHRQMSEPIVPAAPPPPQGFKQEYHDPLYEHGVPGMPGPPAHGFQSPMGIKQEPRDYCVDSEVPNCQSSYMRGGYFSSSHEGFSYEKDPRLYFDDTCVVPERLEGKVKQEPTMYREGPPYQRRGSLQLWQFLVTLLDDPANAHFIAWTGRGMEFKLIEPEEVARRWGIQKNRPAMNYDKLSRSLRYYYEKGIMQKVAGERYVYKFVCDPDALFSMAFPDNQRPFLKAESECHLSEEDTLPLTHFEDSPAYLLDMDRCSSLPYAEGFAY
ELF1, sequence (P32519 whole entry): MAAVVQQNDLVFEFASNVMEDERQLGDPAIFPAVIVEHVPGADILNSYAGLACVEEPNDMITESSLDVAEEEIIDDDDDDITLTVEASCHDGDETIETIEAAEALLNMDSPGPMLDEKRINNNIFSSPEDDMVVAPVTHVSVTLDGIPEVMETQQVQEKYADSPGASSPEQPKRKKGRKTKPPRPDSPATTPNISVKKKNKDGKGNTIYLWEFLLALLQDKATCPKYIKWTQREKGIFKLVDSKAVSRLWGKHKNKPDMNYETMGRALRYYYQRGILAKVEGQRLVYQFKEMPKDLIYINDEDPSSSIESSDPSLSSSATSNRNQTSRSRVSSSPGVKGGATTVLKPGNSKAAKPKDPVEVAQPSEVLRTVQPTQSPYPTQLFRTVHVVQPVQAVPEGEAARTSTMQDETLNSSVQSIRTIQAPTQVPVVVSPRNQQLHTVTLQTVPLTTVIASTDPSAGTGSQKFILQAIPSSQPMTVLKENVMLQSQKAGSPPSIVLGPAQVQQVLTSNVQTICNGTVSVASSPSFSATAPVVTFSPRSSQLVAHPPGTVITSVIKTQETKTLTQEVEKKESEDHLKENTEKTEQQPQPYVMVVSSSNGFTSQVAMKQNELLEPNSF
HSF1, sequence (Q00613 whole entry): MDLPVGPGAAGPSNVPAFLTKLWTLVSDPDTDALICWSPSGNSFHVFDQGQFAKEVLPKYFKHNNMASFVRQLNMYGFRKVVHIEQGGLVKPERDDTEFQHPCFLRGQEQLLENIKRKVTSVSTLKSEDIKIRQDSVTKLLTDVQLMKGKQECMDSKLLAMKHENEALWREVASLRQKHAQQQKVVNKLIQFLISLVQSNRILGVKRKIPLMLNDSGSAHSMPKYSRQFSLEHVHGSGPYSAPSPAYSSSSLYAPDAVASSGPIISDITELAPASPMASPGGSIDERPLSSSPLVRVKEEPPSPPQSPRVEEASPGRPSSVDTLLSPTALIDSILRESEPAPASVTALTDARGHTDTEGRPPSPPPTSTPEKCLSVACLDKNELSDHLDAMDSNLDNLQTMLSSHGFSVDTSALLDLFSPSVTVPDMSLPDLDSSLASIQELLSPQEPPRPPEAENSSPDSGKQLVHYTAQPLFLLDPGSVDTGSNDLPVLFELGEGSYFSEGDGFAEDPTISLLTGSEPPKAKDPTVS
ELF4, sequence (Q99607 whole entry): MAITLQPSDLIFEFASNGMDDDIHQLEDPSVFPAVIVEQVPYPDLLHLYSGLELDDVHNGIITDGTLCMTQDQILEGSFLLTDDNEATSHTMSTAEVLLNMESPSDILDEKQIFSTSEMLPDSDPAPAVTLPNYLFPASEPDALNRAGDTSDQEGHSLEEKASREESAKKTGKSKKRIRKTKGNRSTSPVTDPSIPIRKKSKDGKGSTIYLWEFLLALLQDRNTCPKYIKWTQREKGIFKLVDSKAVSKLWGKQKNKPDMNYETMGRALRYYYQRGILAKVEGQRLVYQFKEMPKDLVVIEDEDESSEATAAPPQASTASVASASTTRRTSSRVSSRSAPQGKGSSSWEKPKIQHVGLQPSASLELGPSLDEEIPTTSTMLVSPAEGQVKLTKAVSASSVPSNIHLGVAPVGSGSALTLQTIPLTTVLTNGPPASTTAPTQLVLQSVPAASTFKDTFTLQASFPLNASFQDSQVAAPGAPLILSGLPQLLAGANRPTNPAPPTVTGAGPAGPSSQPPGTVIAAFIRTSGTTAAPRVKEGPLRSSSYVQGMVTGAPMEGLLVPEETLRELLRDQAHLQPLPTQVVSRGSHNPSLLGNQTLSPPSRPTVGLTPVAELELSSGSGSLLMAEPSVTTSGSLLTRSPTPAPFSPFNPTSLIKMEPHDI
CRX, sequence (O43186 whole entry): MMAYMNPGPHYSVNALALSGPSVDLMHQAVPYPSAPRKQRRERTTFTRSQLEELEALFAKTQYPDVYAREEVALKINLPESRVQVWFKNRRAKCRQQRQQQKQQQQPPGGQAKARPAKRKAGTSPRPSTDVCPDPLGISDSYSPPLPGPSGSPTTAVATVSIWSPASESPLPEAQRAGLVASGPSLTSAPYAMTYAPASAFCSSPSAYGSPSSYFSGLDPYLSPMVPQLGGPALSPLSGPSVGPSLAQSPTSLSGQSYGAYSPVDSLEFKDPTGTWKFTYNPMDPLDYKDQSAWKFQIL
ETV1, sequence (P50549 whole entry): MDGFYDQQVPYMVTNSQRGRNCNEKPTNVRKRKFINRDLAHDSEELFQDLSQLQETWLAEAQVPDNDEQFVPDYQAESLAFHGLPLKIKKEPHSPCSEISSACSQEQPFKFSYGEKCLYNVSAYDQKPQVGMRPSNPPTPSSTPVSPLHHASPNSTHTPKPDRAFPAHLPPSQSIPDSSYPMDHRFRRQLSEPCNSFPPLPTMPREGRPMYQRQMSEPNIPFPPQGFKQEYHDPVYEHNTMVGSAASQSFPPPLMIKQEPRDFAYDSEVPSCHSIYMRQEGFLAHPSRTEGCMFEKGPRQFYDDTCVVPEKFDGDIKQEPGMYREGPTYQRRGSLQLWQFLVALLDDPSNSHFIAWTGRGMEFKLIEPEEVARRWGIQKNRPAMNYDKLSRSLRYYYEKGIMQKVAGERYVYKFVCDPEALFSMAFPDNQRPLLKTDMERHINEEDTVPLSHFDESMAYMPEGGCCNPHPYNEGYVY

ATGGCC
binding signal (FLI1): 1.31 fold enrichment (6-mer frequency, TF over GST control) | binding signal (ELK1): 1.42 fold enrichment (6-mer frequency, TF over GST control) | binding signal (GABPA): 1.45 fold enrichment (6-mer frequency, TF over GST control) | binding signal (ERG): 1.46 fold enrichment (6-mer frequency, TF over GST control) | binding signal (ELF1): 1.35 fold enrichment (6-mer frequency, TF over GST control) | binding signal (EHF): 1.27 fold enrichment (6-mer frequency, TF over GST control) | binding signal (SPI1): 1.37 fold enrichment (6-mer frequency, TF over GST control) | binding signal (SPIB): 1.39 fold enrichment (6-mer frequency, TF over GST control) | binding signal (ELK3): 1.24 fold enrichment (6-mer frequency, TF over GST control) | binding signal (FEV): 1.45 fold enrichment (6-mer frequency, TF over GST control) | binding signal (ETV5): 1.42 fold enrichment (6-mer frequency, TF over GST control) | binding signal (HSF1): 1.23 fold enrichment (6-mer frequency, TF over GST control) | binding signal (SPIC): 1.52 fold enrichment (6-mer frequency, TF over GST control) | binding signal (ELF4): 1.44 fold enrichment (6-mer frequency, TF over GST control) | binding signal (ELK4): 1.48 fold enrichment (6-mer frequency, TF over GST control) | binding signal (ETV2): 1.41 fold enrichment (6-mer frequency, TF over GST control) | binding signal (ELF3): 1.5 fold enrichment (6-mer frequency, TF over GST control) | binding signal (CRX): 1.08 fold enrichment (6-mer frequency, TF over GST control) | binding signal (ETV1): 1.38 fold enrichment (6-mer frequency, TF over GST control)
